From the supplement of paper PMC13380429

System: Vero E6 infected with SARS-CoV-2
Assay: inhibition of SARS-CoV-2 cytopathic effect; higher = more antiviral protection, active = above 15
Conditions: 48 h

Measured: inhibition of SARS-CoV-2 cytopathic effect

Cc1cccc(Oc2cnc(=O)[nH]c2)c1 [tolimidone]
inactive: 1 nM -0.32% | 8.33 nM -2.84% | 100 nM -2.12% | 833.33 nM -13.1% | 10000 nM 0.88%

CC(C)Cn1cnc2c1c(=O)n(C)c(=O)n2C [isbufylline]
inactive: 1 nM -1.81% | 8.33 nM 0.75% | 100 nM 0.2% | 833.33 nM -0.05% | 10000 nM 1.65%

C[C@@H](O)[C@H]1C(=O)N2C(C(=O)O)=C(S[C@@H]3CN[C@H](C(=O)Nc4cccc(C(=O)O)c4)C3)[C@H](C)[C@H]12 [ertapenem]
inactive: 1 nM 0.22% | 8.33 nM 3.19% | 100 nM 1.71% | 833.33 nM 2.2% | 10000 nM 2.62%

NC(=O)c1cccc2cn(-c3ccc([C@@H]4CCCNC4)cc3)nc12 [niraparib]
inactive: 1 nM -0.28% | 8.33 nM 0.08% | 100 nM -1.61% | 833.33 nM 3.39% | 10000 nM 5.55%

Cc1c(C)c2c(c(C)c1O)CC[C@@](C)(CCC[C@H](C)CCC[C@H](C)CCCC(C)C)O2 [vitamin-E]
inactive: 1 nM 3.32% | 8.33 nM 3.3% | 100 nM 2.84% | 833.33 nM 0.81% | 10000 nM 0.23%

NC(=O)c1cnc(N[C@@H]2CCCC[C@@H]2N)nc1Nc1cccc(-n2nccn2)c1
inactive: 1 nM -1.26% | 8.33 nM -0.3% | 100 nM 2.11% | 833.33 nM -0.39%
active: 10000 nM 24.4%

NCCS(=O)(=O)O [taurine]
inactive: 1 nM -2.1% | 8.33 nM -0.91% | 100 nM -1.56% | 833.33 nM 0.1% | 10000 nM -0.28%

c1ccc(CN(CC2=NCCN2)c2ccccc2)cc1 [antazoline]
inactive: 1 nM -3.99% | 8.33 nM -2.45% | 100 nM -2.58% | 833.33 nM -1.01% | 10000 nM -3.78%

CC(=O)Nc1ccc(OC[C@](C)(O)C(=O)Nc2ccc([N+](=O)[O-])c(C(F)(F)F)c2)cc1 [andarine]
inactive: 1 nM -0.84% | 8.33 nM -0.36% | 100 nM -2.49% | 833.33 nM -1.89% | 10000 nM -1.92%

Brc1c(Br)c(Br)c2[nH]nnc2c1Br [4,5,6,7-tetrabromobenzotriazole]
inactive: 1 nM 1.42% | 8.33 nM 3.75% | 100 nM -0.07% | 833.33 nM 1.63% | 10000 nM 3.61%

CCc1c(O)cc(O)c(C(=O)c2ccc(OCCN3CCOCC3)c(OC)c2)c1CC(=O)N(CCOC)CCOC
inactive: 1 nM -1.17% | 8.33 nM -2.57% | 100 nM -1.95% | 833.33 nM -1.17% | 10000 nM 0.48%

O=C(CNC(=O)c1cccc(C(F)(F)F)c1)N[C@@H]1CCN(Cc2ccc(Cl)cc2)C1 [teijin-compound-1]
inactive: 1 nM -1.08% | 8.33 nM -0.19% | 100 nM 0.66% | 833.33 nM -1.99% | 10000 nM -4.88%

O=C(O)c1ccc(-c2c[nH]c3ncc(-c4ccccc4)cc23)cc1C1CCCC1
inactive: 1 nM 4.37% | 8.33 nM 5.26% | 100 nM 0.74% | 833.33 nM 1.88% | 10000 nM -0.09%

CC[C@@H](C(N)=O)N1CCCC1=O [levetiracetam]
inactive: 1 nM 0.86% | 8.33 nM 0.42% | 100 nM 0.01% | 833.33 nM 0.56% | 10000 nM -0.05%

CC(=O)O[C@]1(C(C)=O)CC[C@H]2[C@@H]3CCC4=CC(=O)CCC4=C3[C@@H](c3ccc(N(C)C)cc3)C[C@@]21C [Ulipristal acetate]
inactive: 1 nM 4.79% | 8.33 nM 2.62% | 100 nM 1.8% | 833.33 nM 7.36% | 10000 nM 12.9%

O=c1ccc2ccccc2o1 [coumarin]
inactive: 1 nM -0.97% | 8.33 nM -0.94% | 100 nM -1.66% | 833.33 nM 1.9% | 10000 nM -0.9%

CC(Oc1ccc(O)cc1)(P(=O)(O)O)P(=O)(O)O
inactive: 1 nM -3.21% | 8.33 nM -1.85% | 100 nM 3.91% | 833.33 nM -1.36% | 10000 nM -1.37%

CN(N=O)C(=O)N[C@@H](C=O)[C@@H](O)[C@H](O)[C@H](O)CO [streptozotocin]
inactive: 1 nM -2.28% | 8.33 nM -2.25% | 100 nM 2.59% | 833.33 nM 1% | 10000 nM 3.27%

C=C[C@]1(C)C[C@@H](OC(=O)CS[C@@H]2C[C@H]3CC[C@@H](C2)N3C)[C@]2(C)[C@H](C)CC[C@]3(CCC(=O)[C@H]32)[C@@H](C)[C@@H]1O [retapamulin]
inactive: 1 nM -0.46% | 8.33 nM 2.42% | 100 nM 1.21% | 833.33 nM 1.93% | 10000 nM -0.87%

CCN1CCN(c2cc3c(cc2F)c(=O)c(C(=O)O)cn3C2CC2)CC1 [enrofloxacin]
inactive: 1 nM 2.85% | 8.33 nM 4.7% | 100 nM 2.54% | 833.33 nM 2.88% | 10000 nM 5.39%

C[N+](C)(C)CC#CCN1CCCC1=O [oxotremorine-M]
inactive: 1 nM -3.6% | 8.33 nM -0.15% | 100 nM 2.23% | 833.33 nM -2.21% | 10000 nM 0.38%

Oc1cccc2cccnc12 [oxyquinoline]
inactive: 1 nM -1.21% | 8.33 nM -0.58% | 100 nM 0.04% | 833.33 nM 2.84% | 10000 nM -0.31%

CN[C@@H]1[C@@H](O)[C@@H](O[C@@H]2[C@@H](O)[C@H](O[C@H]3O[C@H](CN)[C@@H](O)[C@H](O)[C@H]3O)[C@@H](N)C[C@H]2NC(=O)[C@@H](O)CN)OC[C@]1(C)O [isepamicin]
inactive: 1 nM -2.06% | 8.33 nM 1% | 100 nM 3.72% | 833.33 nM -1.29% | 10000 nM -1.06%

[NH-]c1c[n+](N2CCOCC2)no1 [linsidomine]
inactive: 1 nM 0.45% | 8.33 nM 3.55% | 100 nM 0.57% | 833.33 nM -0.32% | 10000 nM 1.99%

CS(=O)(=O)Nc1ccc(Cc2noc(-c3ccc4[nH]cc(CCN)c4c3)n2)cc1
inactive: 1 nM -2.75% | 8.33 nM -0.95% | 100 nM -2.42% | 833.33 nM -1.18% | 10000 nM -1.18%

CCNCC(O)c1cccc(O)c1 (stereo not given) [etilefrine]
inactive: 1 nM -0.51% | 8.33 nM 2.79% | 100 nM -0.96% | 833.33 nM -0.19% | 10000 nM 1.89%

O=C(Oc1ccc([N+](=O)[O-])cc1)N1CCC(C(O)(c2ccc3c(c2)OCO3)c2ccc3c(c2)OCO3)CC1
inactive: 1 nM 0.7% | 8.33 nM 6.75% | 100 nM 2.26% | 833.33 nM 1.03% | 10000 nM 1.62%

CCCCN(CCCC)C(=O)CN1C[C@H](c2ccc3c(c2)OCO3)[C@@H](C(=O)O)[C@@H]1c1ccc(OC)cc1 [atrasentan]
inactive: 1 nM 0.53% | 8.33 nM 1.72% | 100 nM 1.15% | 833.33 nM 2.37% | 10000 nM 1.46%

NC(=O)CN1CC[C@@H](NC(=O)[C@@H]2CCCN2)C1=O
inactive: 1 nM 1.05% | 8.33 nM -1.41% | 100 nM 0.01% | 833.33 nM 0.9% | 10000 nM 0.65%

O=C(c1ccc(F)c(F)c1Nc1ccc(I)cc1F)N1CC(O)([C@@H]2CCCCN2)C1 [cobimetinib]
inactive: 1 nM -0.38% | 8.33 nM -3.42% | 100 nM -9.73% | 833.33 nM -11.8% | 10000 nM -12.2%

C=CCN1C[C@H](C(=O)N(CCCN(C)C)C(=O)NCC)C[C@@H]2c3cccc4[nH]cc(c34)C[C@H]21 [cabergoline]
inactive: 1 nM -19% | 8.33 nM -12.2% | 100 nM -10% | 833.33 nM -8.73% | 10000 nM -14.1%

O=C(c1ccc(-c2ccc(Cl)cc2)o1)N(Cc1ccccn1)c1ccc(N2CCNCC2)cc1
inactive: 1 nM -2.64% | 8.33 nM 1.12% | 100 nM -0.23% | 833.33 nM -1.66%
active: 10000 nM 43.8%

CC(C)NCC(O)COc1cccc2[nH]c3ccccc3c12 (stereo not given) [carazolol]
inactive: 1 nM 1.76% | 8.33 nM -2.21% | 100 nM -1.61% | 833.33 nM 0% | 10000 nM -4.08%

O=C1CN=C(c2cccc(Br)c2)c2oc3ccccc3c2N1
inactive: 1 nM -2.75% | 8.33 nM -1.3% | 100 nM -1.9% | 833.33 nM 0.38% | 10000 nM 0.75%

Cc1nc(C#Cc2ccnc(Cl)c2)c(C)n1-c1ccc(F)cc1 [basimglurant]
inactive: 1 nM -0.13% | 8.33 nM -0.64% | 100 nM -2.56% | 833.33 nM -1.39% | 10000 nM 4.98%

CS(=O)(=O)OCCCCOS(C)(=O)=O [busulfan]
inactive: 1 nM -2.94% | 8.33 nM -4.62% | 100 nM -3.55% | 833.33 nM -3.78% | 10000 nM -4.14%

CCCCOC(=O)c1ccccc1Nc1cccc(C(F)(F)F)c1 [ufenamate]
inactive: 1 nM 2.83% | 8.33 nM 2.78% | 100 nM 0.41% | 833.33 nM 1.79% | 10000 nM 0.16%

CC(=O)OCC(=O)[C@@]12OC(C)(C)O[C@@H]1C[C@H]1[C@@H]3C[C@H](F)C4=CC(=O)C=C[C@]4(C)[C@@]3(F)[C@@H](O)C[C@@]12C [fluocinonide]
inactive: 1 nM 0.75% | 8.33 nM -0.105% | 100 nM 0.48% | 833.33 nM 0.035% | 10000 nM -1.54%

COCCNC(=O)COc1ccc(OCCNC[C@H](O)COc2ccccc2)cc1
inactive: 1 nM 0.49% | 8.33 nM 1.84% | 100 nM -1.53% | 833.33 nM -1.02% | 10000 nM -6.62%
